Screening results (PubChem BioAssay)
Shown are actives, neighbours in structure and some others; about 11% of the full set was active somewhere.
ALDH1A1 block – blocks purified human ALDH1A1 activity; P00352; Purified ALDH1A1, NADH fluorescence, propionaldehyde substrate; Potency, µM (highest dose often 75.3 µM), inactives show at the highest dose activity, negative = inhibition, usual class: inhibitors; 7.3% of 220,000 active; AID 1030;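 note: potency is the fitted concentration of half-maximal effect; plate controls were no enzyme wells and a reference inhibitor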
Target sequence (P00352 whole entry, looked up): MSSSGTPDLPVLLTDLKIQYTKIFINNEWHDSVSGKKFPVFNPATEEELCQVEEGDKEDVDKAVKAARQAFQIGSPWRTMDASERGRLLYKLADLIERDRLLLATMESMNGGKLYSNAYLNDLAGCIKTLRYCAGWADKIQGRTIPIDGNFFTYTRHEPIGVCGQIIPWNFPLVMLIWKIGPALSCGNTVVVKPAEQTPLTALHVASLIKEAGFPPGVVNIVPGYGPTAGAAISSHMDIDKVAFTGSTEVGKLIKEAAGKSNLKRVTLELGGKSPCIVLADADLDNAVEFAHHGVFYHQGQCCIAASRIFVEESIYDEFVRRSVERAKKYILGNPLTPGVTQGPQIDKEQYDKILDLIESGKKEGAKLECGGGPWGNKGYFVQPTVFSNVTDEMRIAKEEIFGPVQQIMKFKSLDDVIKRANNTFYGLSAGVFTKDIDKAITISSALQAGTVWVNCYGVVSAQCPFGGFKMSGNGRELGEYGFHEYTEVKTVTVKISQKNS
HPGD inh – blocks human HPGD enzyme activity. P15428. purified HPGD, NADH fluorescence kinetic, PGE2 substrate. Potency, µM, without a hit: at the top dose activity change, negative = inhibition, usual class: inhibitors. 4.3% of 150,000 active; note: potency is the fitted concentration of half-maximal effect
Target sequence (P15428 whole entry, looked up): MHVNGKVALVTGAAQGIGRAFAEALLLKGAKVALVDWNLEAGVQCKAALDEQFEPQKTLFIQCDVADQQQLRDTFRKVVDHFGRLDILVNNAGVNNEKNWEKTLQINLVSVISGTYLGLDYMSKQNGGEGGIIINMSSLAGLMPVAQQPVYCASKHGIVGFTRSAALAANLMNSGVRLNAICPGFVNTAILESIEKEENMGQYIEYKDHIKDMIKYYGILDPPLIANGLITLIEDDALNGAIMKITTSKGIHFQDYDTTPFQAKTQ
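20 nM HPGD preincubated 15 min at room temperature with compound in 50 mM Tris-HCl pH 8, 0.01% Tween 20. Started with 1 mM NAD+ and 30 uM prostaglandin E2; NADH fluorescence (360/450 nm) read 5 times over 30-s intervals, last minus first.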
PNC assembly inh – perinucleolar compartment assembly inhibition; PC3M PTB-GFP, PNC prevalence imaging, 16 h; hits give low values; activity change (PNC), negative = inhibition, % at 10 µM; 3.1% of 140,000 active; AID 2417;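 active = readout at or below -70, meaning at least 70% loss of cells showing the perinucleolar compartment, a nuclear body marking cancer cells; inconclusive = readout between -30 and a set limit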;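 note: plate controls were DMSO wells for no effect and camptothecin positive control wells for full effect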
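Compounds are pinned in duplicate onto adhered PC3M cells stably expressing GFP-tagged PTB and incubated 16 h at 37 C. Cells are then fixed, nuclei stained with Hoechst, and PNC-positive cells counted.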
NPSR antag – neuropeptide S receptor (human) antagonism, cAMP; 1% of 220,000 active; Q6W5P4; CHO-NPSR cells, cAMP TR-FRET, antagonist mode; Potency, µM (top dose mostly 38.3 µM), for inactives: top-dose activity change, negative = inhibition, most hits filed as inhibitors; active = well fitted curve in the direction sought with a large enough effect; inconclusive = small, poorly fitted or top-dose-only effect, or another doubt; inactive = no such curve, though single readings can be large; an effect the other way counts as inactive or inconclusive; note: potency is the fitted concentration of half-maximal effect; nearly all actives have a fitted effect of over 50% in size
IMPase Li cell – membrane-permeable IMPase blocker, potentiated with lithium. CHO-M1 cells, IP1 TR-FRET (IP-One), carbachol + lithium. AID 1457. Potency, µM (series often up to 59.4 µM), for inactives: top-dose activity, negative = IMPase inhibition, usual class: inhibitors. 0.35% of 210,000 active; active = well fitted curve in the direction sought with a large enough effect; inconclusive = small, poorly fitted or top-dose-only effect, or another doubt; inactive = no such curve, though single readings can be large; an effect the other way counts as inactive or inconclusive;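 note: IP1 builds up when IMPase is blocked and the TR-FRET signal falls; potency is the fitted concentration of half-maximal effect; plate controls were basal vehicle for no effect and high inhibitor control for full effect; nearly all actives have a fitted effect of over 50% in size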
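Lithium-sensitised IP1 accumulation assay; M1-expressing CHO cells treated 30 min at 37C with compound. Competitive antibody detection by time-resolved FRET followed a 10 min room-temperature lysis step.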
IMPase cell inh – membrane-permeable compound that blocks inositol monophosphatase; 120,000 tested, under 10 active; P97697; inhibition (IP1 accumulation), % at 46.1 µM; AID 901; CHO-M1 cells, IP1 accumulation, HTRF TR-FRET ratio; active = well fitted curve in the direction sought with a large enough effect in the signal ratio, not every such curve was filed as active; inconclusive = small, poorly fitted or top-dose-only effect, or a change in a side signal; inactive = no such curve, though single readings can be large or run the other way; the % refers to the signal ratio;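 note: cells stimulated with carbachol in lithium chloride buffer; plate controls were DMSO basal wells for no effect and reference inhibitor wells for full effect; higher means more IMPase inhibition seen as more IP1 and lower FRET ratio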
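In this qHTS, compounds (final up to 46 uM) act on CHO-M1 cells that are then activated through the M1 receptor with carbachol, in pH 7.4 buffer containing 50 mM LiCl, for 30 min. IP1 accumulation is quantified by the IP-One immunoassay.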
The depositor's hits bear a star; u = inconclusive; x = no result given; [ ] = another dose, or the depositor's remark. Unless noted, calls come from the whole dose curve; as a rule, active = well fitted inhibition curve with a large enough effect (not every such curve was filed as active); inconclusive = small, poorly fitted or top-dose-only effect, or another doubt; inactive = no such curve, though single readings can be large or run the other way. Unless noted, % is set by controls: 0 for no effect and ±100 for the full control effect.

SMILES | ALDH1A1 block | HPGD inh | PNC assembly inh | NPSR antag | IMPase Li cell | IMPase cell inh
O=C(Nc1ccccc1C(=O)N1CCCCC1)C1CCCCC1 | 0% | -5% | 13 | -2%[46.1 µM] | 4%[38.3 µM] | -1
O=C(CCC1CCCC1)NC1CCCCC1 | 7% | 16µM* | 5 | -2%[46.1 µM] | 35%[38.3 µM] | 3
Cc1ccc(NC(=O)Nc2cc(S(=O)(=O)N(C)C)ccc2C)cc1 | -6% | x | x | -18% | 9% | x
COc1ccc(N=Nc2nc3cc(Br)c(Br)cc3n2C)c(OC)c1 | 12% | 7.9µM* | -16 | u | 37% | 5
CCOC(=O)N/N=C/c1ccc(OCCSc2ccc(Cl)cc2)c(OCC)c1 | 6% | 16µM* | 0 | -27% | -7% | x
COC(=O)c1cccc(NC(=O)CN2CCN(Cc3ccccc3)CC2)c1 | 25µM* | 3% | -22 | -15%[46.1 µM] | 34%[38.3 µM] | -4
C=CCOC(=O)NC(c1ccc(F)c(F)c1)S(=O)(=O)c1ccc(Cl)cc1 (configuration not stated) | 5% | -6% | x | x | 5% | x
O=C(NCc1ccccn1)C1CN(S(=O)(=O)c2ccccc2)CCN1S(=O)(=O)c1ccccc1 (configuration not stated) | -11% | x | x | -26% | 7% | x
COc1ccc(CCN2CC(C(=O)Nc3ccc4c(c3)OCO4)CC2=O)cc1OC (configuration not stated) | -4% | x | x | 5% | -2% | x
COc1cc(/C=C2\SC(=S)N(NS(=O)(=O)c3ccc(C)cc3)C2=O)ccc1O | 25µM* | x | x | u | x | x
COc1ccc(OCCCC(=O)Nc2ccc3c(c2)OCCO3)cc1 | 22µM* | -20% | -20 | -15%[46.1 µM] | 18%[38.3 µM] | 4
Cc1ccsc1/C=N/n1c(-c2ccco2)n[nH]c1=S | 14µM* | 14µM* | u | -20%[46.1 µM] | -3%[38.3 µM] | 2
CCN1CCN(C(=S)c2ccc(Cl)cc2)CC1 | u | 10µM* | 19 | -10%[46.1 µM] | 13%[38.3 µM] | 0
CCCCC(=O)Nc1ccc(NC(=S)NC(=O)CC(C)C)cc1OC | -7% | u | 23 | 15% | -3% | x
Cc1cc(C)c(C#N)c(OCC(=O)c2ccc(Br)cc2)n1 | u | -18% | 12 | -12%[46.1 µM] | 15%[38.3 µM] | 3
COCc1cc(C)nc2sc(C(=O)NN)c(-n3cccc3)c12 | 0.5µM* | x | x | -1% | 4% | x
Cc1ccc([N+](=O)[O-])cc1NC(=O)/C=C/C(=O)O | x | x | x | 21% | x | x
O=C(c1cnn2c1NC(c1ccco1)CC2C(F)(F)F)N1CCN(c2cccc(Cl)c2)CC1 (configuration not stated) | 3.2µM* | -28% | -22 | -18%[46.1 µM] | 23% | 8
COc1cc(CNc2ccc(C)c(C)c2)cc(OC)c1OC | 8.9µM* | -11% | -29 | -23%[46.1 µM] | 25%[38.3 µM] | 4
COc1ccc(-c2nc(-c3cccs3)c(-c3cccs3)[nH]2)cc1OC | u | u | -4 | -12%[46.1 µM] | -17%[38.3 µM] | -6
COc1cccc(C(=O)NC(=S)Nc2nnn(C)n2)c1 | 22µM* | u | -7 | 11% | 12% | x
CC(C)OCC(O)CS(=O)(=O)Cc1ccccc1 (configuration not stated) | 13% | 13µM* | 33 | 4%[46.1 µM] | -18%[38.3 µM] | 2
CN(C)c1ccc(N=c2sc3ccccc3n2C)cc1 | 2µM* | -28% | 28 | u | 47%[38.3 µM] | 15
CC(C)C[C@H](NC(=O)NC1CCCc2ccccc21)C(=O)O (some centres not stated) | 19% | x | x | -22% | x | x
CCOc1ccc(NS(=O)(=O)c2ccc(NC(C)=O)c(OC)c2)cc1 | 5µM* | -1% | 30 | -10%[46.1 µM] | -2%[38.3 µM] | 5
SMILES | ALDH1A1 block | HPGD inh | PNC assembly inh | NPSR antag | IMPase Li cell | IMPase cell inh
Cc1ccc(C(=O)CN(C(=O)c2ccc(Cl)c(Cl)c2)N2C(=O)C3CCCCC3C2=O)cc1 (configuration not stated) | 11% | -12% | 8 | 4%[46.1 µM] | -9%[38.3 µM] | 5
Cc1ccc(-c2cc(O)cc3sc(=O)oc23)cc1C | x | x | x | -14% | x | x
CCN(CC)c1ccc(CNc2ccc(Br)cn2)cc1 | 7.1µM* | -19% | -14 | -4%[46.1 µM] | -1%[38.3 µM] | 11
COC(=O)c1ccccc1NC(=O)CSc1nnc(Cc2ccc(Cl)cc2)o1 | 20µM* | 28µM* | u | -20%[46.1 µM] | 21%[38.3 µM] | 13
Cc1cccc(C(=O)N[C@H](C(=O)Nc2ccc(S(=O)(=O)NC3=NCCCCC3)cc2)C(C)C)c1 | 20µM* | x | x | -12% | u | x
CCOC(=O)/C(C#N)=C/Nc1ccccc1OC(F)(F)F | x | x | x | 3% | x | x
Cc1cccc2cc(CN(Cc3cccs3)Cc3nnnn3Cc3ccccc3)c(=O)[nH]c12 | 2.8µM* | -29% | -3 | u | 10%[38.3 µM] | 4
O=C(/C(=C/O)N=Nc1cccc(C(F)(F)F)c1)c1ccccc1 | 7.5µM* | x | x | u | 24% | x
COc1ccc(NC(=O)c2ccco2)cc1NC(=O)c1c(OC)cccc1OC | x | x | x | x | x | 2
O=C(O)CSc1c(-c2ccccc2)c2cc(Cl)ccc2[nH]c1=O | 0% | -2% | 56 | -18% | -15% | -5
CCOc1ccccc1NC(=O)CSc1nc(-c2cccs2)cc(C(F)(F)F)n1 | x | x | x | x | x | -1
Cn1/c(=N\NC(=O)C2CCCCC2)sc2ccccc21 | u | x | x | -1% | -16% | x
CC(C)CN(CC(C)C)S(=O)(=O)N1CCC(C(=O)NCCN2CCOCC2)CC1 | 9% | -7% | 22 | -6%[46.1 µM] | -8%[38.3 µM] | -5
NC1=NC(=O)/C(=C\c2cc([N+](=O)[O-])ccc2Cl)S1 | u | x | x | -12% | -2% | x
Nc1c(C(=O)N2CCOCC2)sc(=S)n1-c1ccccc1 | 8.9µM* | 11µM* | 40 | -14%[46.1 µM] | 17%[38.3 µM] | 0
Cc1ccc(NC(=O)C2CCN(c3cnccn3)CC2)cc1 | 3% | x | x | 8% | -8% | x
CCC(O)(CCN1CCCCC1)c1ccccc1 (configuration not stated) | 9% | -5% | 6 | -8%[46.1 µM] | 29%[38.3 µM] | 13
c1ccc(N2CCN(c3nc4ccccc4n4cnnc34)CC2)cc1 | -11% | u | 23 | -11%[46.1 µM] | 17%[38.3 µM] | 4
CN(C)c1ccc(C2N(c3ccc(F)cc3)C(=O)C3CCCN32)cc1 (configuration not stated) | 0.63µM* | -25% | -4 | -12%[46.1 µM] | -7%[38.3 µM] | 5
O=S(=O)(NCC(O)COCc1ccco1)c1cccs1 (configuration not stated) | 7.9µM* | -8% | u | -14%[46.1 µM] | -5%[38.3 µM] | 3
C/C(=N\Nc1ccccc1)c1c(O)cc(C)oc1=O | 14µM* | x | x | -4% | 2% | x
COc1cc(/C=N/n2cnnc2)ccc1OC(=O)c1ccco1 | 6% | x | x | 13% | -2% | x
COc1ccc(NC(C)=O)cc1NC(=O)CN1CCN(CC(=O)Nc2ccccc2Cl)CC1 | u | -5% | -8 | 0%[46.1 µM] | 11%[38.3 µM] | 5
